# From PubChem BioAssay
# Most compounds without a hit are left out; they make up all but 12% or so of the library.
# Gal4-VP16 FLuc: counter-screen for ROR gamma inhibitors: Gal4-VP16 reporter; actives 3.5% (n = 310,000); Potency, µM (doses to about 53.6 µM), for the others: top-dose activity, negative = inhibition, hits mostly inhibitors; Drosophila S2 Gal4-VP16 UAS-luciferase, luminescence, 20 h;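 note: Gal4-VP16 expression switched on by copper sulfate through the metallothionein promoter; nearly all actives have a fitted effect of over 50% in size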
# PLK1 PBD block: PLK1 (human) polo-box domain binding inhibition | P53350 | Plk1 PBD binding of FITC phosphopeptide, fluorescence polarization | Potency, µM, inactives show max response, negative = inhibition, actives largely listed as inhibitors | actives 2.8% (n = 360,000) | AID 720504; note: series mostly up to about 57 µM; nearly all actives have a fitted effect of over 65% in size
# Sfp inh: Sfp phosphopantetheinyl transferase inhibition; AID 1490; Potency, µM, for inactives: largest response in the series, negative = inhibition, usual class: inhibitors; actives 3.5% (n = 310,000); Q9F4F7; Biochemical Sfp PPTase activity, qHTS;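 note: the enzyme is Sfp with the accession as filed and its product quenches rhodamine fluorescence; 0% = enzyme reaction without inhibitor and -100% = no enzyme wells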
#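 Sfp 15 nM + cpd, 15 min RT; start w/ rhodamine-CoA 5 uM, BHQ-2-YbbR 12.5 uM (final); 50 mM Hepes pH 7.6, 10 mM MgCl2, 0.01% NP-40, 0.01% BSA; read 525/598 nm at 0 and 30 min.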
# ALDH1A1 block: ALDH1A1 (human) enzyme inhibition. P00352. Purified ALDH1A1, NADH fluorescence, propionaldehyde substrate. Potency, µM (doses to about 75.3 µM), without a hit: at the highest dose activity, negative = inhibition, usual class: inhibitors. actives 7.3% (n = 220,000). AID 1030; active = well fitted inhibition curve with a large enough effect, not every such curve was filed as active; inconclusive = small, poorly fitted or top-dose-only effect, or another doubt; inactive = no such curve, though single readings can be large or run the other way;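 note: plate controls were no enzyme wells and a reference inhibitor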
# Target sequence (P00352 whole entry, looked up): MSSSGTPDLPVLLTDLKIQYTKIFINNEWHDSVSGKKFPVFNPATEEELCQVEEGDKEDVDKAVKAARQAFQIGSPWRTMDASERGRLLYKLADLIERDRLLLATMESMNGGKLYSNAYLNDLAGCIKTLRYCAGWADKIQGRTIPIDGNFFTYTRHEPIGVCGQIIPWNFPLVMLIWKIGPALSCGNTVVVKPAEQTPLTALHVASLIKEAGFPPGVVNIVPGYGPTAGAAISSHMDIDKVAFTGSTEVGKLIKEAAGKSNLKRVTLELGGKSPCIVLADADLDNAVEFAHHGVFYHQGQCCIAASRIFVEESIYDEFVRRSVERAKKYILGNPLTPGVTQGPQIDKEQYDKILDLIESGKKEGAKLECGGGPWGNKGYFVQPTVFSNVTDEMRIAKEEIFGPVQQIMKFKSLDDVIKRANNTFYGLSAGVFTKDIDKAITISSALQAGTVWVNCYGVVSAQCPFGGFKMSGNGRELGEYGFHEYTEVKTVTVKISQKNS
# RORg inh: ROR gamma (mouse) transcription inhibition | Drosophila S2 Gal4-RORgamma UAS-luciferase reporter, 20 h | AID 2551 | actives 5.4% (n = 310,000) | Potency, µM (titrated, usually from 53.6 µM), inactives show at the highest dose activity change, negative = inhibition, usual class: inhibitors | P51450; note: nearly all actives have a fitted effect of over 60% in size
#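 Stable Schneider cell line, Gal4 DNA-binding domain fused to ROR gamma, UAS-luciferase. Cmpd 1 hr RT → CuSO4 700 uM final → 20 hr RT → luciferase reagent 10 min → luminescence.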
# The depositor's hits bear a star; ? = inconclusive; / = no result shown; [ ] = another dose, or the depositor's remark. Unless noted, calls come from the whole dose curve; as a rule, active = well fitted curve in the direction sought with a large enough effect; inconclusive = small, poorly fitted or top-dose-only effect, or another doubt; inactive = no such curve, though single readings can be large; an effect the other way counts as inactive or inconclusive. Unless noted, % is set by controls: 0 for no effect and ±100 for the full control effect; potency is the fitted concentration of half-maximal effect.
SMILES,Gal4-VP16 FLuc,PLK1 PBD block,Sfp inh,ALDH1A1 block,RORg inh
Cc1ccc2c(Cl)c(C(=O)Nc3cc(C)on3)sc2c1,?,-8%,12%,3%,27%
O=[N+]([O-])c1cccc(NNS(=O)(=O)c2ccccc2F)c1,6%,21µM*,?,/,-1%
COc1ccccc1-c1cn[nH]c1-c1ccc(OCc2ccc(F)cc2)cc1O,?,-5%,22%,/,7.9µM*
CC(C)(C)NS(=O)(=O)c1cnc(Cl)c(Cl)c1,4%,-9%,15%,32µM*,-10%
O=C1NC(=S)SC1=Cc1ccccn1,/,-9%,/,/,/
CC(C)(C)c1ccc(C(=O)N2CCC(=O)N([C@H](COCc3ccccc3)Cc3ccccc3)CC2)cc1,/,0%,/,/,/
CCCC1OC2CC3C4CCC5=CC(=O)C=CC5(C)C4C(O)CC3(C)[C@]2(C(=O)CO)O1 (stereo not given in full),2%,/,11%,-3%,?
O=C1Nc2ccc(S(=O)(=O)N(CCO)CCO)c3cccc1c23,-2%,21µM*,15%,/,-3%
O=C(c1ccc(N2CCCC2)c([N+](=O)[O-])c1)N1CCN(c2ccccn2)CC1,-5%[10 µM],1%,7%,?,23%
O=C(N/N=C/c1ccccc1C(=O)O)C(=O)N1CCCCC1,6%,-6%,17%,2%,8%
CC(C)C(=O)N1CCCC1(C)C(=O)Nc1cccc(Oc2ccccc2)c1 (stereo not given),/,-5%,/,/,/
CC(C)OCCCn1c(-c2ccc(Br)cc2)c[nH]c1=S,2.8µM*,-21%,?,?,1µM*
COc1ccc(NC(=O)c2nc(S(=O)(=O)Cc3cccc(C)c3)ncc2Cl)c(OC)c1,7.9µM*,-9%,4%,/,?
CN1CCN(C(=S)NC(=O)c2ccc(C(C)(C)C)cc2)CC1,2.5µM*,-3%,-7%,5%,1.4µM*
Cc1ccc(CC(=O)NCc2ccc(Cl)cc2)cc1,9%,15µM*,11%,?,3%
C/C(=N\NC(=O)C1CC1)c1ccc(C(C)(C)C)cc1,-1%,-13%,3%,/,31%
COc1cc(CN2C(=O)C(C)ON=C2c2cccs2)cc(OC)c1 (stereo not given),/,1%,/,/,/
CC(=O)[C@@H](C)CCO[C@@]1(C)OCC[C@@H]1C,/,/,/,9%[13.5 µM],/
Cc1nn(C)c(-c2n[nH]c(=S)n2-c2ccccc2)c1Cl,-8%,-3%,9%,?,11µM*
CC(=O)c1cccc(NC(=O)CSc2ccc(-c3ccco3)nn2)c1,10%,?,20µM*,/,12%
CC(C)(C)c1ccc(Cn2ccc(-c3ccc4c(c3)OCO4)n2)cc1,-9%,-1%,-1%,4µM*,5%
C=CCN(C(=O)CCC(=O)O)C1CC(=O)N(c2ccc(OC)cc2)C1=O (stereo not given),-2%,-3%,0%,6%,3%
CCOc1ccc(CNC(=O)c2ccccc2NC(=O)C2=CSCCO2)cc1,6%,24µM*,-20%,/,17%
CCOC(=O)C1CCN(C(=O)CCNS(=O)(=O)c2ccc(C)cc2)CC1,/,1%,/,/,/
CCCCNC(=O)c1nc(C2CCN(S(=O)(=O)c3ccc(C(F)(F)F)cc3)CC2)oc1-c1ccccc1,/,1%,/,/,/
CCc1ccc(C(=O)c2cnc3ccc(OC)cc3c2N2CCN(CC)CC2)cc1,-15%,-6%,7%,18µM*,6%
COc1ccc(OC)c(NC(=O)CCn2c(=S)[nH]c3ccccc3c2=O)c1,-6%,3%,9%,/,-32%
CC(C)N1C(=O)c2ccccc2NC(=O)C1C(=O)NC1CC1 (stereo not given),/,5%,/,/,/
Cc1cccc(NC(=O)CSc2ccc(-c3ccccn3)nn2)c1C,-12%,-7%,-5%,2%,-28%
CN(CCc1ccccn1)C(=S)NC(=O)c1ccco1,?,27µM*,?,?,14µM*
